From PubChem
An excerpt weighted towards active compounds, which were near 19% of everything screened.
IL1B secr inh: inhibitors of inflammasome signaling (IL-1 beta secretion). THP-1 LPS/ATP IL-1B secretion, AlphaLISA, 16 h; active compounds read low. activity change, % at 57.5 µM. hit rate 4.7% among 360,000; in the data active means activity change below about -50%; inconclusive means mostly about -30% to -49%
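THP-1 cells pretreated 1 hr with compounds (up to 57.5 uM final), then stimulated with LPS (250 ng/mL final) plus ATP (1.25 mM final); secreted IL-1B measured by AlphaLISA after 16 hr, decreased signal indicating inhibition.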
MCF10A rerep: DNA re-replication induction in MCF 10a cells | MCF 10A DNA re-replication, Hoechst nuclear intensity, 48 h | Potency, µM (highest dose often 46.1 µM), most hits filed as activators | hit rate 2.9% among 350,000 | AID 624296; further: nearly all actives have a fitted effect of over 50% in size
SW480 rerep: inducers of DNA re-replication in SW480 colon cancer cells. SW480 DNA re-replication, Hoechst DNA content imaging, 48 h. Potency, µM (doses to about 46.1 µM), most hits filed as activators. hit rate 1.8% among 340,000; further: nearly all actives have a fitted effect of over 55% in size
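SW480 cells exposed to compounds for 48 hr at 37 C, 5% CO2, then Hoechst-stained 40 min. Nuclear DNA content imaged by fluorescence scanning (405 nm excitation, 500-530 nm emission); re-replication scored as increased high-intensity nuclei.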
DT40 TDP1 no CPT: qHTS for Inhibitors of human tyrosyl-DNA phosphodiesterase 1 (TDP1): qHTS in cells in absence of CPT. DT40 Tdp1-/- hTDP1 cells, no CPT, ATP luminescence, 48 h. Potency, µM (top dose mostly 46.2 µM), usual class: inhibitors. hit rate 15% among 420,000; further: nearly all actives have a fitted effect of over 55% in size
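A cellular qHTS used chicken DT40 cells lacking endogenous Tdp1 but carrying stably transfected human TDP1. Compounds were applied without camptothecin, and cell growth kinetics were judged by ATP-dependent luminescence after ≥48 hr.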
BCR signal inh: inhibitors of chronic active B-cell receptor signaling; ABC-DLBCL IkBa-CBG/CBR reporter, luminescence ratio, 4 h; AID 493014; Potency, µM (highest dose often 46.1 µM), usual class: inhibitors; hit rate 0.05% among 340,000; active means well fitted inhibition curve with a large enough effect in the signal ratio, with a control signal flat, not every such curve was filed as active; inconclusive means small, poorly fitted or top-dose-only effect, or effect the other way, or a change in a side signal; the % refers to the signal ratio
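TMD8 human ABC-DLBCL cells with doxycycline-inducible IκBα–green luciferase fusion and unfused red luciferase, in 0.5% FBS medium; compounds up to 46 uM, 4 h at 37C. Green/red luminescence ratio, filter-overlap corrected, fitted to concentration-response curves.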
DT40 TDP1 CPT: growth inhibition of DT40 Tdp1-/-;hTDP1 cells with camptothecin (screen for TDP1 inhibitors); AID 686979; chicken DT40 Tdp1-/-;hTDP1 cells + 20 nM CPT, ATP luminescence, 48 h; Potency, µM (doses to about 46.2 µM), usual class: inhibitors; hit rate 12% among 420,000; further: nearly all actives have a fitted effect of over 55% in size
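Chicken DT40 Tdp1-/- cells complemented with human TDP1, 400 cells/well, exposed to compounds plus 20 nM camptothecin for at least 48 h at 37 C; viability read as ATP content by CellTiter-Glo luminescence.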
Hits are given with their value; n = inactive; u = inconclusive; x = not tested or not shown; + = active, no number; [ ] = another dose, or the depositor's remark. Unless noted, the call rests on the fitted dose curve; in most records, active means well fitted curve in the direction sought with a large enough effect; inconclusive means small, poorly fitted or top-dose-only effect, or another doubt; inactive means no such curve, though single readings can be large; an effect the other way counts as inactive or inconclusive.

SMILES	IL1B secr inh	MCF10A rerep	SW480 rerep	DT40 TDP1 no CPT	BCR signal inh	DT40 TDP1 CPT
CSC(=S)N/N=C(\C)c1ccccc1	n	n	u	u	n	3.3µM
Cc1ccccc1Cn1nnc2c1C(=O)c1ccccc1C2=O	n	n	u	6.5µM	x	8.2µM
Cc1ccc(Nc2nnc(-c3ccc(C)c(S(=O)(=O)N4CCOCC4)c3)c3ccccc23)c(C)c1	x	x	x	16µM	x	u
O=C1CC(c2ccc(Cl)cc2)Oc2ccc(Cl)cc21 (centres undefined)	-87.2	u	u	u	x	u
C[C@H](O)[C@@H]1C(=O)N2CCc3c([nH]c4ccccc34)[C@@H]2C[C@@H]1N(C)C(=O)c1cc(Cl)cc(Cl)c1	n	x	x	18µM	x	23µM
COc1ccc(Nc2nc3ccc(C)cn3c(=O)c2/C=N/O)cc1	n	n	n	6.51µM	u	5.8µM
CC(=O)Nc1c([N+](=O)[O-])cc2c3c(cccc13)CC2	n	x	x	n	x	n
COC(=O)C[C@H]1C[C@H]2c3cc(NS(=O)(=O)c4cccc(OC)c4)ccc3O[C@H]2[C@@H](CO)O1	n	x	x	n	x	n
COc1ccccc1CC(NC(C)=O)C(=O)NC1CCN(C(=O)Nc2ccccc2F)CC1 (centres undefined)	n	n	n	n	n	n
O=C(O)CNC(=O)CC1S/C(=N/N=C/c2ccccc2O)NC1=O (centres undefined)	n	n	n	16µM	n	21µM
COc1ccc(CCNC(=O)NCc2noc3ccccc23)c(OC)c1	x	x	x	21µM	x	u
NNc1nc2c(Cl)c(Cl)ccc2s1	-59.7	u	n	u	u	u
COCCN(C(=O)Cc1ccc(OC)c(OC)c1)c1nc(-c2cc(OC)ccc2OC)cs1	n	u	n	u	u	18.4µM
CC1(C)C[C@H]2C3=CCC4[C@@]5(C)CC[C@H](O)[C@](C)(CO)C5CC[C@@]4(C)[C@]3(C)C[C@H]3O[C@@H]1[C@H](O)[C@]32CO (some centres undefined)	n	n	n	n	n	n
CN(C)S(=O)(=O)c1cc(NC(=O)CN2CCN(c3ccccc3O)CC2)ccc1Cl	n	n	n	u	n	u
Cc1c(CN(C)C(=O)/C=C/c2ccc([N+](=O)[O-])cc2)cnn1C	n	n	n	u	u	23µM
O=c1[nH]cnc2c1ncn2C1OC(CO)CC1F (centres undefined)	n	x	x	1.8µM	x	0.46µM
O=C(Oc1ccc2c(c1)OCC2=O)c1ccc(Cl)cc1	n	n	n	n	n	n
CC1=C(C(=O)OCc2ccc3c(c2)OCO3)C(c2ccc(Cl)cc2)NC(=O)N1 (centres undefined)	n	u	n	2.9µM	u	2.3µM
Cc1ccc(N=Cc2ccc(O)cc2O)cc1F	n	u	n	21µM	n	u
CC(C)CCNC(=O)CN(Cc1ccco1)C(=O)c1snc(C(N)=O)c1N	n	n	n	n	n	n
O=C(CCCCCNc1nc(=S)[nH]c2ccccc12)NCCc1ccc(Cl)cc1	n	u	n	u	n	n
O=C(C[C@H]1C(=O)N(c2ccccc2)C[C@@H]1Cc1ccccc1)Nc1ccc(Br)cc1	n	x	x	9.2µM	x	13µM
Fc1cccc(/C=N/NC(=S)Nc2ccccc2Cl)c1	n	n	x	2.6µM	u	6.5µM
O=C(CNc1ccc2ccccc2c1)N/N=C/c1ccccn1	n	n	n	18µM	n	u
SMILES	IL1B secr inh	MCF10A rerep	SW480 rerep	DT40 TDP1 no CPT	BCR signal inh	DT40 TDP1 CPT
COc1ccc(Br)cc1Cn1nnc(C(=O)Nc2ccc3c(c2)OCCO3)c1N	n	u	n	26µM	u	u
COc1ccc(NC(=O)CN2C(=O)COc3ccc(S(=O)(=O)Nc4ccccc4)cc32)cc1OC	x	x	x	n	n	n
Cc1ccc(CN2CCC(CNC(=O)c3cc4ccc5cccnc5c4[nH]3)CC2)cc1	x	x	x	16µM	x	16µM
CCCC(=O)Nc1nc(C)c(-c2csc(Nc3ccc(Cl)cc3)n2)s1	n	u	n	u	u	12µM
Cc1ccc(O)c(C(=O)c2cc(C#N)c(=O)n(-c3nccs3)c2)c1	n	11.6µM	n	u	u	n
Cc1ccc2oc3c(c(=O)c2c1)C(c1ccccc1F)N(CCCN(C)C)C3=O (centres undefined)	x	x	x	n	x	n
O=C(O)C(C1CCCCC1)C1(O)CCCC1 (centres undefined)	n	n	n	n	x	n
Cc1cccc(NC(=O)CSc2nc3ccc(NC(=O)c4cccs4)cc3s2)c1	x	x	x	8.2µM	x	13µM
CCc1nc(SCc2ccccc2C)n[nH]1	n	n	n	u	n	n
O=C(CN(C(=O)c1csnn1)c1cccc(Cl)c1)NC1CCCCC1	n	n	n	n	n	n
CC(C)(C)OC(=O)C[C@H]1C/C=C\C[C@@H](CC(=O)N(CCO)Cc2ccccc2)C(=O)N2CCC[C@H]2COC1=O	n	n	n	u	u	18µM
CNc1nc(-c2c[nH]c3ccccc23)cs1	u	n	n	u	u	u
COc1ccc(/C=C2/Sc3ccc(C(=O)N4CCc5ccccc5C4)cc3NC2=O)cc1	n	n	n	n	n	n
Cc1ccc(C(O)c2ncc(-c3ccc(F)cc3)[nH]2)c(C)c1 (centres undefined)	n	x	x	u	x	u
O=C(OCCOc1ccc(F)cc1)c1ccc(S(=O)(=O)N2CCCC2)cc1	n	n	n	2.3µM	n	n
CC1(C(=O)Nc2ccc3[nH]ncc3c2)CCN1C(=O)Cc1ccc(-c2ccccc2)cc1 (centres undefined)	u	x	x	13µM	x	16µM
COc1cccc(-c2cn3c(n2)sc2cc(C(=O)NCCC4=CCCCC4)ccc23)c1	x	x	x	6.5µM	x	13µM
COc1ccc(S(=O)(=O)c2c(SC)nn(CC(=O)Nc3cccc(C)c3C)c2N)cc1	x	x	x	u	x	n
Cc1ccc(C(=O)COC(=O)c2cc(Cl)nc3ccccc23)cc1	n	n	n	n	n	n
CCCCN1C[C@H](C)[C@@H](CC(=O)NC)C1=O	n	x	x	n	x	n
O=C(COc1ccc(C(=S)N2CCC(Cc3ccccc3)CC2)cc1)N1CCOCC1	n	n	n	n	n	n
O=C(c1ccc2c(c1)OCO2)N1CCN(S(=O)(=O)c2ccc(Cl)cc2)CC1	n	n	n	n	n	n
O=c1[nH]c2cc3ccccc3cc2nc1C(F)(F)F	n	n	n	n	n	n
CCCCN(CCCC)CCNC(=O)c1cn(CC)c2ccc(S(=O)(=O)N3CCc4ccccc4C3)cc2c1=O	n	n	n	23µM	n	21µM
CN(C)c1ccc(CNC(=O)c2ccc(Cn3c(=O)c4cccn4c4cccnc43)cc2)cc1	x	x	x	0.21µM	x	u
